{
  "source": "the supplement of paper PMC11732987",
  "about": "“Enantioselective OTUD7B fragment discovery through chemoproteomics screening and high-throughput optimisation” (Communications Chemistry, 2025)",
  "note": "A number with no mark means an inactive call.",
  "data": [
    {"target": "T1, USP38 (UniProt Q8NB14)", "T1 sequence (whole entry)": "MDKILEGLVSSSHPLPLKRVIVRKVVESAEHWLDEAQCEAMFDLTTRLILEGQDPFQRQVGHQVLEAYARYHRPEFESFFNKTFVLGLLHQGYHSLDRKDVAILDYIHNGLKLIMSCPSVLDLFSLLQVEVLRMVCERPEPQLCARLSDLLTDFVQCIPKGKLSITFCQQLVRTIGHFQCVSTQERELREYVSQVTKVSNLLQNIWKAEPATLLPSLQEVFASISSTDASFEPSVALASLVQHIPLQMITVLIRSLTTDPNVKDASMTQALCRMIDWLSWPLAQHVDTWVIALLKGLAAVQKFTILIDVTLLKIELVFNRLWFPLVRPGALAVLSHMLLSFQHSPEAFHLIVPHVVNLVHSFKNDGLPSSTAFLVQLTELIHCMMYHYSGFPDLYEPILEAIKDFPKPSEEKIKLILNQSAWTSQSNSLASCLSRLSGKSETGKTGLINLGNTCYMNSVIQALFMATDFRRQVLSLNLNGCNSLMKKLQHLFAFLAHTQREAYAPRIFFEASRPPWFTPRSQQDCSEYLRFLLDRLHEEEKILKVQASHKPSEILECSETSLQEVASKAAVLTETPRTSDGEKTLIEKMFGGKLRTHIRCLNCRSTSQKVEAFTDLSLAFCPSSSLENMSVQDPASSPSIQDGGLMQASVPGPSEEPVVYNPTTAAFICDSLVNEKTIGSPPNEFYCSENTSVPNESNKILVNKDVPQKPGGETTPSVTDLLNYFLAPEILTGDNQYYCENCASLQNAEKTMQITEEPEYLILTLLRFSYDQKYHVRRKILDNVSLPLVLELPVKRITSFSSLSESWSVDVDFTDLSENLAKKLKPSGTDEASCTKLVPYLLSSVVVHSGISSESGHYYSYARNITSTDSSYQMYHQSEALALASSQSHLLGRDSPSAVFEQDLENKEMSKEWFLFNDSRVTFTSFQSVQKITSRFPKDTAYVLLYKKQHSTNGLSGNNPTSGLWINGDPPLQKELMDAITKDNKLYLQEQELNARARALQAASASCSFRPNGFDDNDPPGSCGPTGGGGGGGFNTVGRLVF", "assay": "log2 ratio of Biotin-Ahx-Ub-VS probe labelling (compound/DMSO); higher = less target engagement, active = hit call of the paper (q ≤ 0.05, log2 ratio ≤ -1)", "settings": "compound concentration: 50uM; treatment time: 3 h", "protocol": "(§1)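 Round 2 competitive ABPP in HEK293T lysate. Compounds were tested at 50 and 200 µM for 3 h, followed by Biotin-Ahx-Ub-VS enrichment and diaPASEF LC-MS/MS. Values are the average log2 ratio (compound/DMSO) from an unpaired t-test (n=3 treated, n=26 DMSO).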", "values": [
      {"smiles": "Cl.O=C(CCl)N1CCc2ncncc2C1", "log2 ratio of Biotin-Ahx-Ub-VS probe labelling": -0.214},
      {"smiles": "CN1c2ccccc2C(NC(=O)CCl)CS1(=O)=O", "note": "(configuration not stated)", "log2 ratio of Biotin-Ahx-Ub-VS probe labelling": -0.19},
      {"smiles": "CCC1c2ccsc2CCN1C(=O)CCl", "note": "(configuration not stated)", "log2 ratio of Biotin-Ahx-Ub-VS probe labelling": 0.124},
      {"smiles": "O=C(CCl)NC1CCOc2ccccc21", "note": "(configuration not stated)", "log2 ratio of Biotin-Ahx-Ub-VS probe labelling": 0.0839},
      {"smiles": "COc1cccc(CN(C)C(=O)CCl)c1", "log2 ratio of Biotin-Ahx-Ub-VS probe labelling": 0.0582},
      {"smiles": "Cl.Cn1ncc2c1CCCC2NC(=O)CCl", "note": "(configuration not stated)", "log2 ratio of Biotin-Ahx-Ub-VS probe labelling": 0.328}
    ]},
    {"target": "T1, USP38", "assay": "log2 ratio of Biotin-Ahx-Ub-VS probe labelling (compound/DMSO); higher = less target engagement, active = hit call of the paper (q ≤ 0.05, log2 ratio ≤ -1)", "settings": "compound concentration: 200uM; treatment time: 3 h", "protocol": "as §1", "values": [
      {"smiles": "Cl.O=C(CCl)N1CCc2ncncc2C1", "log2 ratio of Biotin-Ahx-Ub-VS probe labelling": -0.296},
      {"smiles": "CN1c2ccccc2C(NC(=O)CCl)CS1(=O)=O", "note": "(configuration not stated)", "log2 ratio of Biotin-Ahx-Ub-VS probe labelling": -0.231},
      {"smiles": "CCC1c2ccsc2CCN1C(=O)CCl", "note": "(configuration not stated)", "log2 ratio of Biotin-Ahx-Ub-VS probe labelling": -0.277},
      {"smiles": "O=C(CCl)NC1CCOc2ccccc21", "note": "(configuration not stated)", "log2 ratio of Biotin-Ahx-Ub-VS probe labelling": -0.0989},
      {"smiles": "COc1cccc(CN(C)C(=O)CCl)c1", "log2 ratio of Biotin-Ahx-Ub-VS probe labelling": -0.322},
      {"smiles": "Cl.Cn1ncc2c1CCCC2NC(=O)CCl", "note": "(configuration not stated)", "log2 ratio of Biotin-Ahx-Ub-VS probe labelling": -0.153}
    ]}
  ]
}
